This is an account of results in PubChem BioAssay (NCATS).

A short description of experiment [1]: AP1 Signaling Pathway (AID 357; active = well fitted curve in either direction with a large enough effect, not every such curve was filed as active; note: % is set by controls: 0 for no effect and ±100 for the full control effect). Particulars: ME-180 AP-1-bla reporter, EGF-induced, beta-lactamase ratio, 5 h; at 7.69 µM (top of the series) unless noted. In a few lines:
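ME-180 cells with beta-lactamase reporter under AP-1 response element, stimulated with EC50 EGF; compounds tested in titration series, 5 h at 37 °C. CCF4 substrate added 2.5 h at room temperature; 460/530 nm emission ratio gave %activity and AC50.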

The target of experiment [2] is Cytochrome P450 1A2 (Homo sapiens) (UniProt P05177). The experiment can be described thus: p450-cyp1a2 (AID 410; calls by dose curve; note: potency is the fitted concentration of half-maximal effect;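 for activity change, negative = inhibition: -100% = full effect of reference inhibitor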). In a few lines: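 Human CYP1A2 (20nM) demethylated Luciferin-ME at its Km (100uM) in 100mM KPO4. After 10 min compound preincubation, NADPH regeneration ran the reaction 60 min at room temperature. Luciferin was read by luminescence, normalized to 57 uM furafylline.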

A short description of experiment [3]: NFAT Signaling Pathway (AID 444; active = well fitted curve in either direction with a large enough effect, not every such curve was filed as active;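 note: carbachol stimulus at about its EC50 of 1 µM final; % is set by controls: 0 for no effect and ±100 for the full control effect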). The note with it: Jurkat NFAT-bla M1, carbachol, beta-lactamase ratio, 5 h; at 7.69 µM (top of the series) unless noted. In a few lines: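 Jurkat cells carrying an NFAT-driven β-lactamase reporter and co-transfected muscarinic M1 receptor were treated with compound plus carbachol (1 uM final, an EC50 level) for 5 h at 37 °C. CCF4 loading followed for 1 h at RT; 460/530 nm ratio gave %activity.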

Experiment [4] concerns the target Glucocorticoid receptor (Homo sapiens) (UniProt P04150). The experiment can be described thus: GR-EFC Redistribution (AID 451; calls by dose curve; note: potency is the fitted concentration of half-maximal effect). The note with it: CHO-K1 GR-EFC translocation, beta-gal luminescence, 2 h. The gist of the method: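 CHO-K1 cells stably expressing nuclear-localized β-gal enzyme acceptor and GR fused C-terminally to the enzyme donor fragment; ligand-driven nuclear translocation restores β-gal by complementation. Compounds titrated up to 46 uM final, 2 h at 37 °C; luminescence read.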

In experiment [5] the target is Mitogen-activated protein kinase 10 (Mus musculus) (UniProt Q61831). In words: JNK3 AlphaScreen Assay (AID 530; active = well fitted curve in either direction with a large enough effect, not every such curve was filed as active;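 note: kinase came from lysate of stimulated human HepG2 cells; signal reports phosphorylation of biotinylated GST-cJun 1-79 at Ser73 with 10 µM ATP; % is set by controls: 0 for no effect and ±100 for the full control effect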). In a few lines: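 JNK3 came from HepG2 lysates pre-activated with IL-1beta and TNF-alpha and phosphorylated biotinylated GST-cJun (1-79) at 10 uM ATP, pH 7.6, room temperature. Compounds were titrated. AlphaScreen signal used anti-phospho-cJun (Ser73) antibody.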
(Alpha assays give light when donor and acceptor beads are brought close together.)

In experiment [6] the target is 3',5'-cyclic-AMP phosphodiesterase 4B (Homo sapiens) (UniProt Q07343). In words: qHTS Assay for Inhibitors of PDE-IV (AID 607; active = well fitted activation curve with a large enough effect in the main read-out, with a control signal flat, not every such curve was filed as active; note: % of control where 0% means no effect). In a few lines:
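Cell-based read-out of cAMP via a modified cyclic nucleotide-gated channel and membrane potential dye (535/590 nm) in HEK293 cells expressing PDE4 endogenously. Compounds tested up to 22.9 uM final; 100 uM RO 20-1724 reference.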
In general terms: In qHTS, concentration-response curves come from the screen itself.

The target in experiment [7] is Guanine nucleotide-binding protein G(i) subunit alpha-1 (Homo sapiens) (UniProt P63096). The experiment can be described thus: qHTS Assay for Inhibitors of RGS12 GoLoco Motif Activity (Green Fluorophore) (AID 879).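 Note: 0% = labeled peptide with Gαi1 and full inhibition = labeled peptide alone without protein; negative values mean loss of peptide binding seen as reduced polarization.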 The gist of the method: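 Fluorescence polarization assay: 50 nM Gαi1 with 10 nM FITC-labeled RGS12 GoLoco peptide in 10 mM Tris pH 7.5, 150 mM NaCl, 0.1 mM GDP, 0.05% NP40, 10 min at room temperature with compound.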

Experiment [8] deals with Cytochrome P450 3A4 (Homo sapiens) (UniProt P08684). In words: qHTS Assay for Activators of Cytochrome P450 3A4 (AID 885). Note: nearly all actives have a fitted effect of over 65% in size. Note: potency is the fitted concentration of half-maximal effect. In a few lines:
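Signal was normalized against complete inhibition by 57 uM ketoconazole. The reaction used 20nM CYP3A4 with 25uM Luciferin-PPXE, 10-min compound preincubation and a 60-min NADPH-supported step at RT.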

Experiment [9] addresses Muscarinic acetylcholine receptor M1 (Rattus norvegicus) (UniProt P08482). The experiment can be described thus: qHTS Assay for Antagonists of Acetylcholine Muscarinic M1 Receptor: Measurement of IP-One Response (AID 944). Note: nearly all actives have a fitted effect of over 75% in size. In a few lines:
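CHO cells expressing rat M1 receptor, recovered overnight, were pre-incubated 10 min with compound, then stimulated 30 min with carbachol at EC80 (200 nM) in LiCl-containing buffer, pH 7.4. IP1 accumulation was read by HTRF (620/665 nm).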

The target in experiment [10] is Pyruvate kinase (Leishmania mexicana) (UniProt Q27686). In words: qHTS Validation Assay for Inhibitors of Leishmania Mexicana Pyruvate Kinase (AID 945).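 Note: 0% = DMSO only neutral control wells.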 The gist of the method:
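Read-out: luminescence from PKLight stop/detection reagent, data normalized to DMSO. Reaction: 0.2 nM E451W LmPYK, 0.5 mM PEP, 0.1 mM ADP, pH 7.2, 1 h room temperature.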

Experiment [11] deals with Pyruvate kinase PKM (Homo sapiens) (UniProt P14618). In words: qHTS Assay for Activators of Human Muscle Pyruvate Kinase (AID 954; active = well fitted curve in the direction sought with a large enough effect, not every such curve was filed as active;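 note: 0% = uninhibited enzyme and -100% = no enzyme or full thiadiazolimine inhibition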). In a few lines:
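Human PKM2 activity is measured as ATP generation, detected by luciferase-coupled luminescence. The enzyme (0.1 nM) acts on 0.5 mM PEP and 0.1 mM ADP for 1 h at ambient temperature; data are normalized to uninhibited and full-inhibition wells.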

In experiment [12] the target is Alpha-galactosidase A (Homo sapiens) (UniProt P06280). The experiment can be described thus: Counterscreen for Glucocerebrosidase Inhibitors: qHTS Assay for Human alpha-Galactosidase at pH 4.5 (AID 992). Note: 0% is about no effect. The gist of the method: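 Quantitative HTS: compounds tested from 0.7 nM up to 77 uM against 2 nM enzyme with 80 uM 4-MU alpha-D-galactopyranoside. The 20 min room-temperature reaction is stopped with 1M NaOH/1M glycine, pH 10.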
Background: A counterscreen serves to expose hits that act by an unwanted route or on another target.

Experiment [13] deals with alpha-glucosidase (Oryza sativa, rice) (UniProt Q653V4). In words: Counterscreen for Glucocerebrosidase Inhibitors: qHTS Assay for Rice alpha-Glucosidase at pH 5.0 (AID 997).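 Note: 0% = full activity with enzyme and -100% = basal without enzyme.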 The gist of the method:
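Rice alpha-glucosidase (4 nM final) with 400 uM 4-methylumbelliferyl-alpha-D-glucopyranoside in citrate buffer pH 5.0, 20 min at room temperature, stopped at pH 10; fluorescence 365/440 nm, compounds 0.7 nM–77 uM, AC50 from Hill fits.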

A short description of experiment [14]: Primary qHTS for small molecule stabilizers of the endoplasmic reticulum resident proteome: Secreted ER Calcium Modulated Protein (SERCaMP) assay (AID 1508630). Note: % is set by controls: 0 for no effect and ±100 for the full control effect. The gist of the method:
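GLuc-SERCaMP-expressing SH-SY5Y cells, pretreated 16 h with compound, are challenged with thapsigargin to empty ER calcium stores; after 4 h, coelenterazine is added directly to the medium and luminescence is imaged.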

Experiment [15] deals with Lysosomal acid glucosylceramidase (Homo sapiens) (UniProt P04062). In words: Glucocerebrosidase-p2 (AID 348; in the data active = potency below about 10 µM; note: potency is the fitted concentration of half-maximal effect). The note with it: purified GBA, blue fluorogenic substrate, 40 min. The gist of the method: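 Compounds titrated from 0.6 nM upwards against 0.2 nM enzyme in pH 5.9 citric acid/KH2PO4, taurocholate, tween-20; blue fluorogenic substrate 80 uM, 40 min room temperature, stopped and read Ex 365/Em 440 for AC50.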

The nature of experiment [16]: Stat Signaling Pathway (AID 446; active = well fitted curve in either direction with a large enough effect, not every such curve was filed as active). The note with it: ME-180 SIE beta-lactamase reporter, IL-6 stimulated, 5 h; at 7.69 µM (top of the series) unless noted. In a few lines: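 Reporter line: ME-180 cervical carcinoma, SIE-beta-lactamase. Treatment: compound with 40 pM IL-6, 5 hrs, 37 C, in low-serum OPTI-MEM with 10 mM HEPES pH 7.3. Detection: 460/530 nm fluorescence.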

Experiment [17] has as its target Glucocorticoid receptor (Homo sapiens) (UniProt P04150). The experiment can be described thus: GR-GFP Redistribution (AID 450;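 active = compounds whose dose series gives a full or clear partial fitted curve of increased nuclear translocation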; note: potency is the fitted concentration of half-maximal effect). The note with it: U2OS GR-GFP nuclear translocation, laser cytometry, 2 h.
Experiment [18] deals with Cytochrome P450 3A4 (Homo sapiens) (UniProt P08684). The experiment can be described thus: qHTS Assay for Inhibitors and Substrates of Cytochrome P450 3A4 (AID 884). Note: % is set by controls: 0 for no effect and ±100 for the full control effect; nearly all actives have a fitted effect of over 50% in size. The gist of the method:
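20 nM human CYP3A4 with 25 uM Luciferin-PPXE (at KM) in 200 mM KPO4, preincubated 10 min with compound; NADPH regeneration started a 60 min RT reaction. Luciferin detected by luminescence, normalized to 57 uM ketoconazole as full inhibition.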

Experiment [19] is described as follows: qHTS Assay for Identification of Small Molecule Agonists for Hypoxia Response Element Signaling Pathway (AID 914; active = well fitted activation curve with a large enough effect in the signal ratio, with a control signal flat, not every such curve was filed as active; the % refers to the signal ratio; note: potency is the fitted concentration of half-maximal effect). The note with it: ME-180 (cervical carcinoma) HRE-bla reporter, beta-lactamase ratio, CoCl2, 17 h; activation: hits give high values. The gist of the method: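 qHTS titration; ME-180 HRE-bla cells; EC50 CoCl2 co-treatment, 17 h at 37 degrees Celsius; CCF4 dye, ex 405nm, em 460nm and 530nm; %Activity from ratio; AC50.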

Each structure is given as a SMILES string. Unmarked numbers belong to inactive results. Records with an inconclusive call do not appear. Activity calls are given as the source filed them. Unless noted, calls come from the whole dose curve; as a rule, active = well fitted curve in the direction sought with a large enough effect; inconclusive = small, poorly fitted or top-dose-only effect, or another doubt; inactive = no such curve, though single readings can be large; an effect the other way counts as inactive or inconclusive.

3',5'-cyclic-AMP phosphodiesterase 4B (Homo sapiens), sequence (Q07343 whole entry, looked up): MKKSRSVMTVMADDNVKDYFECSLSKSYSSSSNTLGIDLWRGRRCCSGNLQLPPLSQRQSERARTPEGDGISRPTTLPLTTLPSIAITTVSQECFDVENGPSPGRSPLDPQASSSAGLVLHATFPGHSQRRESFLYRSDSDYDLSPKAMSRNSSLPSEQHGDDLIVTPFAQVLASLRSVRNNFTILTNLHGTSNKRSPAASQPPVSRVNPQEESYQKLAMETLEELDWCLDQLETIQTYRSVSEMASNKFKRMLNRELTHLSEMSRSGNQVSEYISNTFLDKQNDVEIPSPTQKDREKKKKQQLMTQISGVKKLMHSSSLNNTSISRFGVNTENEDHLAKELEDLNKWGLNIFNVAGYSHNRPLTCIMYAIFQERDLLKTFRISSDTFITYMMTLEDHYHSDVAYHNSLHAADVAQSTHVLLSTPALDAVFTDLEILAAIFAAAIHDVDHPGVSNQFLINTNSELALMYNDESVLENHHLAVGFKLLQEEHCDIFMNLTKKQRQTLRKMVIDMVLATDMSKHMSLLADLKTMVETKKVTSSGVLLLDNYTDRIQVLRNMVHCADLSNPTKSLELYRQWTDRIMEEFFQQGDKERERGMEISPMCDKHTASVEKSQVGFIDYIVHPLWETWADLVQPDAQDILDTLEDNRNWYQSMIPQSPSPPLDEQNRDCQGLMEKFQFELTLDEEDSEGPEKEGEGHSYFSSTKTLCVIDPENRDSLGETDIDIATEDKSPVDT
Glucocorticoid receptor (Homo sapiens), sequence (P04150 whole entry, looked up, the tested form may be a part): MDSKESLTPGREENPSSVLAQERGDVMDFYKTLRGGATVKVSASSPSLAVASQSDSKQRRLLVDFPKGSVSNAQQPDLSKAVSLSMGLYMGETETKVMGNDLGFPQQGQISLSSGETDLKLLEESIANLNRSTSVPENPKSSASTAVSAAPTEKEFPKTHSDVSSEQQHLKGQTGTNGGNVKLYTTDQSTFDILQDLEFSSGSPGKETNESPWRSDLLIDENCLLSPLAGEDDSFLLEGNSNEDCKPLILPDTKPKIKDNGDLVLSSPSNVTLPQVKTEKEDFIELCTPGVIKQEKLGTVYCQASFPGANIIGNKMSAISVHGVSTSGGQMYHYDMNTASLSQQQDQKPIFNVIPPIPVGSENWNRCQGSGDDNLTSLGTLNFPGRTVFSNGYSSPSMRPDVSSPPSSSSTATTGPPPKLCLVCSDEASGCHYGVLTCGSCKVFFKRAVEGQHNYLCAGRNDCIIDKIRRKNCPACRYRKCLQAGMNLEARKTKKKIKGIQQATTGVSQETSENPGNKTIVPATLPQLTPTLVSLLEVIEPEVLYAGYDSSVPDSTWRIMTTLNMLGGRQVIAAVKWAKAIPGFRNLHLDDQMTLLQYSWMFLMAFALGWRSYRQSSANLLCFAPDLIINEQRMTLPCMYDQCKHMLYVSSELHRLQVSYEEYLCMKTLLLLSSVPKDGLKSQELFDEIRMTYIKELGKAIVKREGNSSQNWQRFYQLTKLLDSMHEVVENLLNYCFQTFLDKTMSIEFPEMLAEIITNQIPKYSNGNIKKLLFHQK
Cytochrome P450 1A2 (Homo sapiens), sequence (P05177 whole entry, looked up): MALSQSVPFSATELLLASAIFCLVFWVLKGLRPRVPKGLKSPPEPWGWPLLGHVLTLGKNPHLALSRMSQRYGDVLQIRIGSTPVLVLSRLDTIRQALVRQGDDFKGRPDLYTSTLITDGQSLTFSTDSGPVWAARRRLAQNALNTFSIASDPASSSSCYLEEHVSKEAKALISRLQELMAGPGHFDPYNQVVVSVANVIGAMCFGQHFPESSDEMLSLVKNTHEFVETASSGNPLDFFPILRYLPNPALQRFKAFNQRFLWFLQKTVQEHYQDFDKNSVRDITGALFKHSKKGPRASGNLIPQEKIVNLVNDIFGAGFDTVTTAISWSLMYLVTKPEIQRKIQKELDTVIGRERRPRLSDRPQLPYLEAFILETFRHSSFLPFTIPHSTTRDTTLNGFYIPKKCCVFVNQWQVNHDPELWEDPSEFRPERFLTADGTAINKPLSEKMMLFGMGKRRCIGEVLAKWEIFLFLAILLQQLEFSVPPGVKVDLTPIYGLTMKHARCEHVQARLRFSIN
Cytochrome P450 3A4 (Homo sapiens), sequence (P08684 whole entry, looked up): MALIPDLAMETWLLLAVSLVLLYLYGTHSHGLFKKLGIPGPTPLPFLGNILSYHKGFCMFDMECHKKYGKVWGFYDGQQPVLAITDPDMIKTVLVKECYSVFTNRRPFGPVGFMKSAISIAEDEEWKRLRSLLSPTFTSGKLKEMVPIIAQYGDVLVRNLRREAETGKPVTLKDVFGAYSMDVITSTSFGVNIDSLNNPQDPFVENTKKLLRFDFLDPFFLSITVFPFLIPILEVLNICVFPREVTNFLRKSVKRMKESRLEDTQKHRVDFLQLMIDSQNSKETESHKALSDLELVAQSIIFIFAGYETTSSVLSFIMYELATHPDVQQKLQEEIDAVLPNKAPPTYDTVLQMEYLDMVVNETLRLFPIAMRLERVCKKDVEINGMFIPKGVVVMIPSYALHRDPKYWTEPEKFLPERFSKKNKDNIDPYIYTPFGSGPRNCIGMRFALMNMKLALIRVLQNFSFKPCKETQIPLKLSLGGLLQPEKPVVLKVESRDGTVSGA
Lysosomal acid glucosylceramidase (Homo sapiens), sequence (P04062 whole entry, looked up): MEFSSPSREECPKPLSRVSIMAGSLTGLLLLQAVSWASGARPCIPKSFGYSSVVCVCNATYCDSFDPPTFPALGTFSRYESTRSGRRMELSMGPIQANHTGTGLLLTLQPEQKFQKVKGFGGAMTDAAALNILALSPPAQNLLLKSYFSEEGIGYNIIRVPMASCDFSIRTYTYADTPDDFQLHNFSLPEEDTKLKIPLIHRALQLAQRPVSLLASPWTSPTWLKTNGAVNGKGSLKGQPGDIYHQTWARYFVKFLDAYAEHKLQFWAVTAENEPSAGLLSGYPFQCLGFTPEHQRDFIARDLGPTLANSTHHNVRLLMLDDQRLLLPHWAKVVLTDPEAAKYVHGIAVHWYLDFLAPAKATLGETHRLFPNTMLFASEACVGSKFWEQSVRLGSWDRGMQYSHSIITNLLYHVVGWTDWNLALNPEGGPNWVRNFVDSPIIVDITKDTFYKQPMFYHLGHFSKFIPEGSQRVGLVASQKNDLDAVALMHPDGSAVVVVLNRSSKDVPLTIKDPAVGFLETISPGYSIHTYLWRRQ
Alpha-galactosidase A (Homo sapiens), sequence (P06280 whole entry, looked up): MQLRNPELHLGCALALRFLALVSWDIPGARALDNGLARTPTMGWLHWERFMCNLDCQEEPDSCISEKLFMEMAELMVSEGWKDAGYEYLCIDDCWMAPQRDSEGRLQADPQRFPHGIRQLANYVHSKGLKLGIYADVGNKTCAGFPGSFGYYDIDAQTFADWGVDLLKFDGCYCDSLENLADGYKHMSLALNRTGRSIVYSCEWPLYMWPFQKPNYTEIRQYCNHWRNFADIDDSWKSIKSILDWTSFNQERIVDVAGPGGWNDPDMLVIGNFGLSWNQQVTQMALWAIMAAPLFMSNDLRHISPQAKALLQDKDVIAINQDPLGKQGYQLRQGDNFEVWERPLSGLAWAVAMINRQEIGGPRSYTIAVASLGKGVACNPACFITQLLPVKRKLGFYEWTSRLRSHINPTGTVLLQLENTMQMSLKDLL
Muscarinic acetylcholine receptor M1 (Rattus norvegicus), sequence (P08482 whole entry, looked up): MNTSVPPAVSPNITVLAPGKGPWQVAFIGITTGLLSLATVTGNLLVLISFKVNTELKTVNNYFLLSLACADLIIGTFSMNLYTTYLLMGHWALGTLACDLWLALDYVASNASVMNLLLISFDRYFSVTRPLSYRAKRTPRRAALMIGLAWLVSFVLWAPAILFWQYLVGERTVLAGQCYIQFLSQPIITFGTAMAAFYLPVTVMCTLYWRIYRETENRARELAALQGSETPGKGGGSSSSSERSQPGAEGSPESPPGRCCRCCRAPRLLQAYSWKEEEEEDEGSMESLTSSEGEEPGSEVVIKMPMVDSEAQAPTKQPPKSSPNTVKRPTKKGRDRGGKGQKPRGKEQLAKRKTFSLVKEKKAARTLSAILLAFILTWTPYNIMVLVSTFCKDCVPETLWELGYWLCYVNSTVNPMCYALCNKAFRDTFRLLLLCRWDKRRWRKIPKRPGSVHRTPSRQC
Pyruvate kinase (Leishmania mexicana), sequence (Q27686 2-499 E452W): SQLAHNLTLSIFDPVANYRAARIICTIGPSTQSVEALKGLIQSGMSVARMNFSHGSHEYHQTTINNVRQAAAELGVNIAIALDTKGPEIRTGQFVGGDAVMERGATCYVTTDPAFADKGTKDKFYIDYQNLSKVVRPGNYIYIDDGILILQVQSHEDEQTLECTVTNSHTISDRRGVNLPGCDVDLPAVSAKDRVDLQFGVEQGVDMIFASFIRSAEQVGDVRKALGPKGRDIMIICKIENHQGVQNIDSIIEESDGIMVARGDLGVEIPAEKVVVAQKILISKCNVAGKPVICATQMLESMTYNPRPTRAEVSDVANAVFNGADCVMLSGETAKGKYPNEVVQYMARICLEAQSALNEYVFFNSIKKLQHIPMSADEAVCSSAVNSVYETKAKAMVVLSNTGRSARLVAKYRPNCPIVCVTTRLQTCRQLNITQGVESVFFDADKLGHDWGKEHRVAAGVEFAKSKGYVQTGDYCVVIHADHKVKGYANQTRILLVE
Guanine nucleotide-binding protein G(i) subunit alpha-1 (Homo sapiens), sequence (P63096 whole entry, looked up): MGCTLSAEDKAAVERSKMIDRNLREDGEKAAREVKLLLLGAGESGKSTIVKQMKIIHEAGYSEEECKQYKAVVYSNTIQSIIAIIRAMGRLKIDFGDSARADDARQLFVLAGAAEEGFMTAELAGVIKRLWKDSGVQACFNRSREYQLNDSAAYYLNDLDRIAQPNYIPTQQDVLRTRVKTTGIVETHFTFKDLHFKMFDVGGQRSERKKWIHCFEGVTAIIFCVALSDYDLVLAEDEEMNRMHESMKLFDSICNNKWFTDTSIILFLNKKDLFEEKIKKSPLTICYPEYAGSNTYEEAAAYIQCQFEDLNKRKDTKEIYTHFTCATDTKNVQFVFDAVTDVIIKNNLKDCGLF

Turning to `Oc1cc2c(c(Cl)c1O)CCNC[C@H]2c1ccccc1`, the values for the activity change, negative = inhibition in [1] and in experiment [3] were -21% [at 38 µM] and -20.4% [at 38 µM], respectively. The Potency result in [2], in [5], in [6], in [7], in experiment [8] and in experiment [9] was “inactive” in each case. In addition, the Potency in experiment [4] is over 46 µM. Also, the call in [10], in [11], in experiment [12], in [13] and in [14] was inactive.
`COc1cccc(Nc2ncc3nc(CCc4ccccc4)c(=O)n(C4CC4)c3n2)c1`: the Potency is over 11.4 µM in [15], 5.01 µM (active) in experiment [2], over 9.22 µM in experiment [17] and over 46 µM in experiment [4]. Further, the activity, negative = inhibition in [16] was -19.3%. In addition, the Potency result in experiment [5] and in [8] was “inactive” in each case. The result in experiment [14] was inactive.
Regarding `COc1ccc(C(=O)N2CCC3(CCN(C(=O)Nc4cccc(C#N)c4)CC3)CC2)cc1`, the Potency in experiment [15] was over 11.4 µM; in experiment [4], over 46 µM. In addition, in experiment [16], the activity, negative = inhibition was -23.9%. Also, the result in experiment [14] was inactive.
Turning to `COc1cccc(Nc2ncc3nc(-c4ccc(F)cc4)c(=O)n(C[C@H]4CCCO4)c3n2)c1`, the Potency was over 11.4 µM in experiment [15], over 9.22 µM in experiment [17] and over 46 µM in experiment [4]. Also, the activity change, negative = inhibition in [3] is -9.67%. For the same compound, the activity, negative = inhibition in [16] was -5.57%. Moreover, the Potency result in experiment [5] and in experiment [6] was “inactive” each time. The result in experiment [14] was inactive.
With `COc1ccc(NC(=O)N2CCC3(CC2)CCN(C(=O)c2cccc(F)c2)CC3)cc1`, the activity change, negative = inhibition in [1] is -4.05%; in experiment [3] it was 8.11%. In addition, the Potency entry in experiment [2], in [5], in experiment [6] and in experiment [18] was “inactive” throughout. Also, the activity, negative = inhibition in [16] is 0.897%. The results for the Potency in experiment [4] and in experiment [8] were over 46 µM and 12.6 µM (active), respectively. Moreover, the result in [14] was inactive.
In the case of `CCNc1ncc2nc(-c3ccccc3)c(=O)n(CCc3ccccc3)c2n1`, the Potency was over 11.4 µM in [15]; 12.6 µM (active) in experiment [2]; over 9.22 µM in experiment [17]; over 46 µM in experiment [4]; 1.58 µM (active) in experiment [19]. For the same compound, the Potency result in experiment [5], in experiment [6] and in [8] was “inactive” in each case. For the same compound, in [14], the result was inactive.
